# The campaign covered roughly 69,000 compounds. About 8,600 (12%) showed an effect of 50% or more. What follows is part of a selection rich in strong results, with near analogues and random picks from the rest.
# System: Plasmodium berghei
# Assay: Screen against P. berghei liver stage (PbLuc), transformed with Luciferase, at 10uM
# Assay type: functional, HepG2
# Details: tested at 10 uM
row,Structure (SMILES),INHIBITION
1,CCC(O)CN1CCN(C(=O)c2ccc(N(C)C)nn2)CC1 (stereo not given),-26.6%
2,CCCNC(=O)C(C)n1nc(-c2ccc(C)o2)cc(N)c1=O (stereo not given),31.6%
3,O=C(O)[C@H]1C[C@H](C(=O)NCc2ccncc2)CN(CCC(F)(F)F)C1,-78.5%
4,Cc1ccc(C(N)c2cccc(S(C)(=O)=O)c2)c(C)c1 (stereo not given),-24.2%
5,O=C(Cc1ccsc1)N1C[C@@H]2COC[C@]2(COCc2cccnc2)C1,30.3%
6,NS(=O)(=O)CCNC(=O)c1cc2ccccc2nc1N1CCCC1,2.91%
7,Cc1noc2nc(C3CCN(Cc4cccnc4)CC3)cc(C(F)F)c12,48.3%
8,O=C(NCC1CC1)c1cc2c(s1)CCN2c1ncccn1,75.6%
9,CC(=O)NCCNC(=O)CN1CCCC1c1c(C)nn(C)c1C (stereo not given),60.2%
10,CC(C)C(=O)NCc1ccc(N2CCCC2)nc1,-24.2%
11,COc1ccc([C@@H]2CN(Cc3cccnc3N)C[C@H]2NC(C)=O)cc1,23.9%
12,CCS(=O)(=O)N1Cc2nccn2CC(Cn2cccn2)C1 (stereo not given),37.5%
13,O=C1NCCN1C1CCN(CCc2cccs2)CC1,29.5%
14,O=C(c1n[nH]c(=O)c2ccccc12)N1CCCCC1c1ccn[nH]1 (stereo not given),40.9%
15,CCN(Cc1c(C)nn(CC)c1C)S(=O)(=O)c1cn(C)nc1C,8.49%
16,C=C(C)COc1ccccc1C(=O)NCCc1cc(O)nc(C)n1,41.3%
17,CC(=O)c1cccc(OCCCC(=O)N(C)Cc2cnn(C)c2)c1,82.2%
18,O=C(NCc1nn(-c2ccccc2)c2c1CCC2)C1CC1,59.55%
19,CC(C)c1nnc2n1CC(CNCc1nc3ccccc3s1)CC2 (stereo not given),43.3%
20,O=C(c1ccc2c(c1)[nH]c(=O)n2C1CCC(O)CC1)N1CCOCC1 (stereo not given),48%
21,CCOc1ccc(CNCc2cccnc2N(C)C)cc1,39.7%
22,Cc1c(C(=O)O)oc2ccc(I)cc12,26.3%
23,CC(C)(C)n1cc(CNC2CCN(C(=O)c3ccoc3)CC2)cn1,1.75%
24,CN(Cc1nnc(C2CC2)n1C)C1CCN(Cc2nccn2C)C1 (stereo not given),21.6%
25,CCSCCN1CCCN(S(C)(=O)=O)CC1,37.7%

row,Structure (SMILES),INHIBITION
1,Cc1cc(COc2ccc(OC3CCCCNC3=O)cc2)on1 (stereo not given),-26.1%
2,CSCC(CCO)NC(=O)Nc1ccc(Br)cc1 (stereo not given),53.8%
3,Cc1noc(-c2ccnc(Oc3ccc(CN4CCCC4)cc3F)c2)n1,87.4%
4,COCCN(Cc1ccncc1)C(=O)C1COc2ccccc2C1 (stereo not given),45.8%
5,CN(Cc1ccccc1)CC(O)Cn1cnc2ccsc2c1=O (stereo not given),56.6%
6,CCC(C)NC(=O)c1snnc1-c1ccc(OC)cc1 (stereo not given),74%
7,CS(=O)(=O)N1Cc2nc(C(=O)NCc3ccccc3)oc2C1,24.6%
8,Cc1nc(CN2CC[C@@H]3O[C@@H](C(=O)N4CCOCC4)C[C@@H]32)cs1,30.9%
9,Cc1cc(C(=O)N2CCO[C@H]3[C@H](Oc4ccccn4)CC[C@@H]32)c(C)[nH]1,32.1%
10,COCC(=O)NC(c1ccc(Cl)cc1)C(F)(F)F (stereo not given),-21.8%
11,CC(C)c1nc(O)c2nnn(C[C@H]3CCCN(Cc4cccs4)C3)c2n1,2.55%
12,COCCNC(=O)c1nc(NS(=O)(=O)c2ccccc2)sc1C,17.7%
13,CN1CC(=O)N(c2ccsc2)CC12CCN(Cc1cnn(C)c1)C2 (stereo not given),-13%
14,O=C(c1cccnc1)N1CCC2(CC1)CCN(c1ccsc1)C2=O,16.6%
15,CN(C)CCNc1c(-c2ccccc2)c(=O)c1=O,-20.1%
16,N#CC1(C(=O)NCc2ccc(F)cc2)CCCC1,-22.1%
17,COCCNC(=O)N1CC(Cc2ccccc2F)C1,-20.6%
18,Cc1nc(C)c(S(=O)(=O)NC(=O)c2cccs2)s1,22.8%
19,Cc1nc(C)n(CC2CCCN2Cc2cn3cc(Cl)ccc3n2)n1 (stereo not given),15.3%
20,CCC(=O)N1CCC(c2ncncc2C)CC1,21.1%
21,CCC(CC)C(=O)NC1CCCc2nc(N3CCOCC3)ncc21 (stereo not given),7.52%
22,Cc1noc(C)c1-c1ccc(C2CCCN2CCC(N)=O)nc1 (stereo not given),30.4%
23,CCn1cc(-c2cc(C(F)F)n3nc(CC(=O)O)nc3n2)cn1,53%
24,CCCOCC(=O)N1CCCN(Cc2csc(CC)n2)CC1,1.75%
25,O=C(c1cccs1)N1C[C@H]2CCC[C@@]2(COCC2CCOCC2)C1,77.7%

row,Structure (SMILES),INHIBITION
1,O=C(c1ccoc1)N1CCc2c(COCC3CC3)cncc2C1,64.9%
2,COC(=O)c1cc(CN2CCN(c3ncccc3C)CC2)ccc1O,71%
3,Cc1cccc(CC(=O)N2CCN(c3nccn3C)CC2)c1,-14.7%
4,COCC(C)(C)NC(=O)CC(c1ccccc1)C(F)(F)F (stereo not given),29.4%
5,Cc1nn(C)c(C)c1CC(=O)N1CCCC(n2ccnc2C)C1 (stereo not given),23.7%
6,CCc1ccc(C(=O)N2CCN(CCO)CC2)o1,-13.5%
7,NC(=O)N1CCc2cc(C(=O)O)c(-c3ccsc3)nc2CC1,74.8%
8,CC(C)S(=O)(=O)N1C[C@@H](O)[C@H](N(C)Cc2ccc(F)cc2)C1,30.75%
9,CN1CC2(CCN(C(=O)CCc3nc4cccnc4n3C)C2)OC1=O (stereo not given),-19.1%
10,Cn1cc(-c2ncc3c(c2C(=O)O)CCN(Cc2ccccn2)C3)cn1,29.4%
11,Cc1[nH]c(=O)[nH]c(=O)c1CN1CCCC(CCc2ccc(F)cc2F)C1 (stereo not given),-13.5%
12,COCCCNC1N=C(n2nc(C)cc2C)Nc2sc3c(c21)CCCC3 (stereo not given),88.8%
13,NC(=O)CNC(=O)c1ccc(CNCc2ccc(Cl)cc2Cl)cc1,48.9%
14,CSCc1ccc(N2CCC(C(O)CC(C)C)CC2)nc1 (stereo not given),67.4%
15,CC1CN(C)CCN1C(=O)Nc1nc(-c2cccn2C)cs1 (stereo not given),47%
16,COC(=O)N1CCN(Cc2ccccc2Cl)CC1,33.7%
17,O=C(CCN1CCCCO1)N1CC[C@H](O)[C@@H](O)C1,28.7%
18,CS(=O)(=O)N1CCOCC2(CCN(c3ccccn3)C2)C1 (stereo not given),5.96%
19,CNCCNc1nccc(-c2cn(C)nc2C)n1,19.4%
20,CCN1CCOCC12CCN(c1ccc(C#N)cc1)CC2,2.4%
21,Cc1ccccc1N1CCN(C2CCCN(C(=O)CCC(C)C)C2)CC1 (stereo not given),46.6%
22,CCN(CC1CCOC1)C(=O)c1ccccc1S(C)(=O)=O (stereo not given),45.7%
23,Cc1noc(C)c1CN(C)C(=O)c1ccc(C(F)(F)F)nc1,-9.37%
24,CCN(CC)S(=O)(=O)N1CCCC(c2cccc(C(=O)O)c2)C1 (stereo not given),-31.5%
25,Cc1cccc2[nH]cc(CC(=O)N3CCC(Nc4cccnn4)CC3)c12,24%

# Reference: ChEMBL document CHEMBL4513216, “Probing the Open Global Health Chemical Diversity Library for Multistage-Active Starting Points for Next-Generation Antimalarials” (ACS Infect Dis, 2020)
